Results as given in PubChem BioAssay (Tox21).
Unmarked numbers belong to inactive results. Inconclusive results are not listed. A call without a number means that no potency is given here. Calls of active or inactive are those of the source. Unless noted, the call rests on the fitted dose curve; in most records, active means well fitted curve in the direction sought with a large enough effect in the repeat runs; inconclusive means weak or mixed curves; inactive means no such curve, though single readings can be large; an effect the other way counts as inactive or inconclusive.

Key:
[1] = qHTS assay for small molecule agonists of the p53 signaling pathway (AID 651631; calls by dose curve; further: nearly all actives have a fitted effect of over 15% in size)
Summary of the method: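 Stably transfected HCT-116 cells (beta-lactamase behind p53 response elements) get compounds after a 5 h settling period; 16 h later at 37 °C, FRET substrate is loaded and fluorescence read after 2 h.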

[2] = qHTS assay for small molecules that induce genotoxicity in human embryonic kidney cells expressing luciferase-tagged ATAD5 (AID 651632); further: nearly all actives have a fitted effect of over 15% in size
Summary of the method: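 Concentration-response screen for ATAD5 upregulation in HEK293T luciferase reporter cells; 16 hr treatment at 37C, then luminescence after 30 min with Amplite at room temperature.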

[3] = qHTS assay for small molecule agonists of the p53 signaling pathway - cell viability (AID 651633; calls by dose curve;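 further: p53RE-bla HCT reporter cells with a stable beta-lactamase p53 reporter; series mostly up to about 83 µM; nearly all actives have a fitted effect of over 30% in size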)
Summary of the method: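 Viability counter-read: CellTiter-Glo luminescence (30 min, room temperature) in the same p53RE-bla plates. These plates had been exposed to compounds for 16 h at 37 C.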

[4] = qHTS assay for small molecules that induce genotoxicity in human embryonic kidney cells expressing luciferase-tagged ATAD5 - cell viability (AID 651634; calls by dose curve; further: nearly all actives have a fitted effect of over 25% in size)
Summary of the method: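 15.5 hr compound or vehicle exposure of HEK293T cells expressing luciferase-tagged ATAD5 at 37C; live-cell protease activity is read by fluorescence after 30 min of CellTiter-Fluor.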

[5] = qHTS assay for small molecule disruptors of the mitochondrial membrane potential - cell viability (AID 720634; calls by dose curve;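 further: human HepG2 liver cancer cells; series mostly up to about 83 µM; nearly all actives have a fitted effect of over 20% in size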)
Summary of the method: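 In this qHTS format, HepG2 cells plated overnight were pinned with compound, incubated 1 hr, and assayed for ATP luminescence with CellTiter-Glo after m-MPI dye addition.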

[6] = qHTS assay for small molecule disruptors of the mitochondrial membrane potential (AID 720635); further: potency means the concentration at half of the fitted maximal effect
Summary of the method: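 Mitochondrial membrane potential tracked with Mito-MPS dye, red aggregates (ex 540/em 590 nm) against green monomers (ex 490/em 535 nm). Compound treatment 1 hr at 37C, dye 30 min in HepG2.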

[7] = qHTS assay to test for compound auto fluorescence at 590 nm (red) in HepG2 cells (AID 720674)
Summary of the method: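 Red autofluorescence (Ex/Em 540/590 nm, Rose Bengal sodium equivalents) was measured in HepG2 cells, 2,000 per well in MEM plus 10% FBS, plated overnight at 37 C. Readings were taken 1 hr after adding 23 nL compound or DMSO, at 37 C and 5% CO2.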

[8] = qHTS assay to test for compound auto fluorescence at 535 nm (green) in HepG2 cells (AID 720675)
[9] = qHTS assay to test for compound auto fluorescence at 590 nm (red) in HEK293 cells (AID 720679)
Summary of the method: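 Plates of HEK293 cells (10% dialyzed FBS) are treated with 23 nL compound or DMSO vehicle after a 4-5 hr attachment period, incubated overnight at 37C, and read for red fluorescence at 540/590nm.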

[10] = qHTS assay to test for compound auto fluorescence at 460 nm (blue) in HEK293 cells (AID 720678)
Summary of the method: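 After cell attachment (4-5 hr, 37C), compounds were pinned onto HEK293 monolayers in 10% dialyzed FBS medium. The blue channel (405/460 nm) was read following overnight culture. Equivalency was calculated against triamterene.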

SMILES	Potency [1]	Potency [2]	Potency [3]	Potency [4]	Potency [5]	Potency [6]	outcome [7]	outcome [8]	outcome [9]	outcome [10]	fluorescence, relative to Rose Bengal [7]	fluorescence, % of fluorescein control [8]	fluorescence, % of fluorescent control [9]	fluorescence, % of triamterene [10]
CCCSC(=O)Cl	inactive	inactive	inactive	inactive	inactive	inactive	inactive	inactive	inactive					
OC(c1ccc(F)cc1)(c1cncnc1)c1ccccc1Cl (centres undefined)	inactive	inactive	inactive	inactive	inactive	inactive	inactive	inactive	inactive	inactive				
COc1cc(OC)nc(Sc2cccc(Cl)c2C(=O)O)n1	inactive	inactive	inactive	inactive	inactive	inactive	inactive		inactive	inactive				
Cc1coc2c1CCC(C)C2 (centres undefined)	inactive	inactive	inactive	inactive	inactive	25.1 µM (active)	inactive		inactive	inactive				
C=C(C)CN(CC)c1c([N+](=O)[O-])cc(C(F)(F)F)cc1[N+](=O)[O-]	inactive	inactive	inactive	inactive	inactive	30.6 µM (active)	inactive	inactive	inactive	inactive				
CCCCc1c(C)nc(NCC)[nH]c1=O	inactive	inactive	inactive	inactive	inactive		inactive	inactive	inactive	inactive				
NC(=O)O	inactive	inactive	inactive	inactive	inactive	inactive	inactive	inactive	inactive	inactive				
CC1CCC(=O)O1 (centres undefined)	inactive	inactive	inactive	inactive	inactive	inactive	inactive	inactive	inactive					
OC(Cn1cncn1)(c1ccc(F)cc1)c1ccccc1F (centres undefined)	inactive	inactive	inactive	inactive	inactive	inactive	inactive	inactive	inactive					
C[C@]1(O)CC[C@H]2[C@@H]3CCC4=CC(=O)CC[C@]4(C)[C@@]3(F)[C@@H](O)C[C@@]21C	inactive	inactive	inactive	inactive	inactive	inactive	inactive	inactive	inactive	inactive				
CCCCN(CCCCO)N=O	inactive	inactive	inactive	inactive	inactive	inactive	inactive	inactive	inactive					
CC(C1CC1)C(O)(Cn1cncn1)c1ccc(Cl)cc1 (centres undefined)	inactive	inactive	inactive	inactive	inactive		inactive	inactive	inactive	inactive				
O=P(O)(Oc1ccccc1)Oc1ccccc1	inactive	inactive	inactive	inactive	inactive	inactive	inactive		inactive					
CCN(Cc1ccc(Cl)nc1)/C(=C/[N+](=O)[O-])NC	inactive	inactive	inactive	inactive	inactive	inactive	inactive	inactive	inactive	inactive				
NC(=O)c1cc([N+](=O)[O-])cc([N+](=O)[O-])c1	inactive	inactive	inactive	inactive	inactive	inactive	inactive	inactive	inactive	inactive				
OCCSCSCCO	inactive	inactive	inactive	inactive	inactive	inactive	inactive		inactive					
CC1(C)CON(Cc2ccccc2Cl)C1=O	inactive	inactive	inactive	inactive	inactive	inactive	inactive	inactive	inactive	inactive				
CC(=O)Nc1cc([As](=O)(O)O)ccc1O	inactive	inactive	inactive	inactive	inactive	inactive	inactive		inactive	inactive				
O=C(CCCN1CCC(n2c(=O)[nH]c3ccccc32)CC1)c1ccc(F)cc1	inactive	inactive	inactive	inactive	inactive	inactive					-0.608% [at 18.6 µM]	0.0365% [at 18.6 µM]	0.426% [at 18.6 µM]	
CN(N=O)C(N)=O	inactive	inactive	inactive	inactive	inactive		inactive	inactive	inactive	inactive				
NC(=S)C(N)=S	inactive	inactive	inactive	inactive	inactive	inactive	inactive	inactive	inactive	inactive				
ClCCOCOCCCl	inactive	inactive	inactive	inactive	inactive	inactive	inactive	inactive	inactive	inactive				
C[C@@H]1CN(C2CCC(C#N)(c3ccc(F)cc3)CC2)CC[C@]1(C(=O)O)c1ccccc1 (some centres undefined)	inactive	inactive	inactive	inactive	inactive	inactive					-0.0454% [at 18.6 µM]		0.571% [at 18.6 µM]	0.0981% [at 18.6 µM]
